Bioassay records (PubChem)
The entries come from a sample that favours hits as a whole.
Pf Dd2 growth: inhibitors of Plasmodium falciparum Dd2 growth. AID 1347417. 120,000 tested, 4.3% active. P. falciparum Dd2 growth, SYBR Green, 72 h. Potency, µM (top dose mostly 28.9 µM), inactives show at the highest dose activity, negative = inhibition, actives largely listed as inhibitors; active = well fitted inhibition curve with a large enough effect;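 note: plate controls were DMSO vehicle for no effect and reference drug for full effect; nearly all actives have a fitted effect of over 65% in size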
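Infected erythrocytes (Dd2, 0.3% parasitemia, 2.5% hematocrit final) are added to compound in RPMI-1640/Albumax II medium, grown 72 h at 37C in low oxygen, then lysed with saponin/Triton-X containing SYBR Green and read by fluorescence.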
An asterisk follows results filed as active; i = inactive; [ ] = remark or other dose. Potency is the fitted concentration of half-maximal effect.

SMILES | Pf Dd2 growth
Cc1ccc(C)c(N2CCN(CCCNC(=O)c3cnn(-c4ccc(F)cc4)c3C3CCN(C(=O)OC(C)(C)C)CC3)CC2)c1 | 1.26µM*
O=C(c1ccccn1)N1CC[C@H]2COC(=O)N2c2cc(F)ccc2C1 | 5.1%[44.1 µM]
COc1cccc([C@H]2CN(C(=O)c3c(C)nn4c(C)cc(C)nc34)C[C@@H]2N)c1 | -13.4%
O=C(c1ccccc1F)N1CCCC2(C1)C(=NC1CCCCC1)NC(=O)N2c1cccnc1 (stereo not given) | 9.0%
O=C(C1CCC(O)CC1)N1CCCC(CCc2ccccc2C(F)(F)F)C1 (stereo not given) | -20.6%
COCCN1C(=O)c2ccccc2C(C(=O)Nc2nncs2)C12CCCC2 (stereo not given) | -9.7%
c1cc(-c2cc(-c3cn[nH]c3)cn3cncc23)ccn1 | i
COc1ccc(-c2nc3scc(CCNC(=O)c4cccc(Br)c4)n3n2)cc1 | 1µM*
COc1ccc(CNC(=O)CSc2ncc3c(n2)-c2ccc(Cl)cc2N(Cc2ccccc2)S3(=O)=O)cc1 | -13.5%
COc1cc2nc(Nc3cccc(C)c3)nc(N)c2cc1OC | 2.51µM*
CN1CCN2C(=O)N(Cc3cccnc3)C[C@H]2C1 | -15.0%[44.1 µM]
CCNC(=O)[C@@H]1C[C@H](NC(C)=O)CN1Cc1ccc(OC2CCCC2)cc1 | -1.6%
COc1ccc(-c2cc(N3CCCC(NC(=O)c4ccc5[nH]ccc5c4)C3)n[nH]2)cc1 (stereo not given) | 10µM*
CC(=O)Nc1cc(C(=O)NCc2ccccc2C)c2ccc(C)nc2c1 | -22.5%
COc1cc2c(cc1OC)C(C[C@H]1CN(C(=O)Nc3cccc(Cl)c3)CC[C@H]1CC(=O)O)=NCC2 | i
Cc1cnc(C2CCC2)n1CC1CCN(C(=O)Cc2cccnc2)CC1 | 4.3%
CCC(CC)C(=O)N1CC2CC(C1)[C@H]1CCCC(=O)N1C2 (stereo not given in full) | 5.7%
Cc1cc(C(=O)N2CCC(C(=O)N3CCCCCCNC(=O)CC3)CC2)n(C)n1 | 6.4%
O=C(c1ccco1)N1CCN(C(=O)C2CCc3ncc(-c4ccsc4)n3C2)CC1 (stereo not given) | -17.8%
CCC(=O)N1CCc2cc(Br)cc(S(=O)(=O)CCC(=O)Nc3ccc(C)c(F)c3)c21 | 5.01µM*
CC(C)C(=O)N1CCN(c2nc3c(s2)CC(C(=O)NCCc2cccs2)CC3)CC1 (stereo not given) | -15.6%
CCc1cccc(NC(=O)N2CCC(OC3CCN(Cc4ccccc4)CC3)CC2)c1 | -7.2%
CC(=O)c1ccc(N2CCN(c3ncnc4c3cnn4C)CC2)cc1 | i
O=C(O)C(c1cccc2c1OCC2)N1CCCN(c2ncccn2)CC1 (stereo not given) | -18.4%
CCN(CC)[C@H]1[C@@H]2OC[C@@H](O2)[C@@H](NCc2ccc(N(C)C)cc2)[C@@H]1O | i
SMILES | Pf Dd2 growth
COc1ccc(C(=O)N2CCC3(CC2)N=C(c2ccc(Cl)cc2)NO3)cc1OC | -16.5%
COc1ccc(CNC(=O)N(C)C2CCc3nn(CC4CC4)c(=O)n3CC2)cc1 (stereo not given) | 19.0%
COc1cccc(N2CCN(C(=O)c3nn(C)c4c3CSc3ccc(C)cc3-4)CC2)c1 | 19.9%
O=C(Cc1c[nH]c2ncc(-c3cccnc3)cc12)NCc1ccccc1 | 5.62µM*
CN1CCN([C@H]2CCN(C(=O)c3ccc(N(C)C)nc3)C[C@H]2CCC(=O)O)CC1 | 10.9%
COc1ccccc1-c1nnc([C@H]2CCN(Cc3cccnc3)C2)o1 | 12.6µM*
Cc1nc2ccccc2n1CC(=O)N[C@@H]1COCC[C@@H]1OCC1CC1 | -0.7%
Cc1ccc(Cl)cc1Nc1nn2c(=O)c3ccc(C(=O)NC4CCC(C)CC4)cc3nc2s1 (stereo not given) | -9.2%
COCc1ccc2c(c1)c(OC(C)(C)C(=O)NCCCn1ccnc1)nn2Cc1cccc(OC)c1 | i
Cc1ccc(CN(C)Cc2ccc(F)cc2)cc1 | 9.7%[44.1 µM]
Cc1ncc(S(C)(=O)=O)c(NCc2nnc3ccccn23)n1 | 7.7%
COc1ccc(C(=O)N2CCC3(CC2)CC(O)CCO3)cc1 (stereo not given) | 28.3%
COc1ccc(-n2nc3c(N4CCCC(C(=O)NCc5ccccc5C)C4)nnc(C)c3c2C)cc1 (stereo not given) | -5.6%
Cc1cnc(CC2CCN(C(=O)C(C)c3ccccc3)CC2)n1Cc1ccc(F)cc1 (stereo not given) | 2.24µM*
COc1ccc(NC(=O)c2ccc3c(SCC(=O)O)c4c(nc3c2)CCC4)c(OC)c1 | -13.1%
